Reference: PubChem BioAssay AID1159580 (chemical genetic matrix, 2015)
Hit rate of the full screen: of about 5,500 compounds, about 2,000 (36%) were called active. Not shown: some 18% with an inconclusive outcome. No stated cut-off is given here; in the data, active means normalized growth mostly below about 0.91 (no sharp cut-off); inconclusive means no clear call, values can overlap the other calls; inactive means mostly above about 0.92. Some of the results follow.

Assay: chemical genetic growth profiling, strain panel (AID 1159580);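 further: tested at 20 µM; growth read once vehicle control cultures reached saturation at 30 °C; 1 = growth at the plate median or of vehicle wells; lower values mean less growth of the strain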
Conditions: growth OD
[1] = S. cerevisiae deletion strains, locus YAL013W, strain DEP1, active compounds read low
[2] = S. cerevisiae deletion strains, locus YDR150W, strain NUM1, active compounds read low
[3] = S. cerevisiae deletion strains, locus YGR229C, strain SMI1, active compounds read low
[4] = S. cerevisiae deletion strains, locus YHR030C, strain SLT2, active compounds read low
[5] = S. cerevisiae deletion strains, locus YJR075W, strain HOC1, active compounds read low
[6] = S. cerevisiae deletion strains, locus YNL322C, strain KRE1, active compounds read low
[7] = S. cerevisiae deletion strains, locus YPL055C, strain LGE1, active compounds read low

Measured: normalized growth

O=C(O)C1=CC(=C(c2ccc(O)c(C(=O)O)c2)c2ccc(O)c(C(=O)O)c2)C=CC1=O
active: [3] 0.823 | S. cerevisiae deletion strains, locus YMR058W, strain fet3, active compounds read low 0.714 | S. cerevisiae deletion strains, locus YOR106W, strain vam3, active compounds read low 0.836 | S. cerevisiae deletion strains, locus YPL051W, strain arl3, active compounds read low 0.907
inactive: [1] 0.976 | S. cerevisiae deletion strains, locus YAL021C, strain ccr4, active compounds read low 0.952 | S. cerevisiae deletion strains, locus YAL026C, strain drs2, active compounds read low 0.983 | S. cerevisiae deletion strains, locus YAL030W, strain snc1, active compounds read low 0.986 | S. cerevisiae deletion strains, locus YAL040C, strain CLN3, active compounds read low 1.02 | S. cerevisiae deletion strains, locus YBL061C, strain skt5, active compounds read low 0.963 | S. cerevisiae deletion strains, locus YBR009C, strain hhf1, active compounds read low 1 | S. cerevisiae deletion strains, locus YBR023C, strain chs3, active compounds read low 0.976 | S. cerevisiae deletion strains, locus YBR171W, strain sec66, active compounds read low 0.963 | S. cerevisiae deletion strains, locus YBR231C, strain swc5, active compounds read low 0.954 | S. cerevisiae deletion strains, locus YBR279W, strain paf1, active compounds read low 0.968 | S. cerevisiae deletion strains, locus YCL011C, strain gbp2, active compounds read low 0.974 | S. cerevisiae deletion strains, locus YCL016C, strain dcc1, active compounds read low 0.995 | S. cerevisiae deletion strains, locus YCL061C, strain MRC1 (second series), active compounds read low 0.98 | S. cerevisiae deletion strains, locus YCL061C, strain MRC1, active compounds read low 0.999 | S. cerevisiae deletion strains, locus YCL069W, strain vba3, active compounds read low 0.972 | S. cerevisiae deletion strains, locus YCR088W, strain abp1, active compounds read low 0.985 | S. cerevisiae deletion strains, locus YDL005C, strain med2, active compounds read low 0.966 | S. cerevisiae deletion strains, locus YDL040C, strain nat1, active compounds read low 0.987 | S. cerevisiae deletion strains, locus YDR001C, strain nth1, active compounds read low 0.992 | S. cerevisiae deletion strains, locus YDR069C, strain doa4, active compounds read low 0.917 | S. cerevisiae deletion strains, locus YDR137W, strain rgp1, active compounds read low 1.06 | [2] 0.97 | S. cerevisiae deletion strains, locus YDR159W, strain sac3, active compounds read low 1.03 | S. cerevisiae deletion strains, locus YDR195W, strain ref2 1 | S. cerevisiae deletion strains, locus YDR297W, strain sur2, active compounds read low 0.978 | S. cerevisiae deletion strains, locus YDR334W, strain swr1, active compounds read low 0.957 | S. cerevisiae deletion strains, locus YDR335W, strain msn5, active compounds read low 0.965 | S. cerevisiae deletion strains, locus YDR392W, strain spt3, active compounds read low 0.95 | S. cerevisiae deletion strains, locus YEL003W, strain gim4, active compounds read low 0.973 | S. cerevisiae deletion strains, locus YEL037C, strain rad23, active compounds read low 0.966 | S. cerevisiae deletion strains, locus YEL061C, strain CIN8 (second series), active compounds read low 0.979 | S. cerevisiae deletion strains, locus YER002W, strain NOP16, active compounds read low 1.02 | S. cerevisiae deletion strains, locus YER015W, strain faa2, active compounds read low 0.952 | S. cerevisiae deletion strains, locus YER016W, strain bim1, active compounds read low 0.985 | S. cerevisiae deletion strains, locus YER111C, strain swi4, active compounds read low 0.961 | S. cerevisiae deletion strains, locus YER155C, strain BEM2 (second series), active compounds read low 0.953 | S. cerevisiae deletion strains, locus YFR010W, strain ubp6, active compounds read low 0.976 | S. cerevisiae deletion strains, locus YGL167C, strain pmr1, active compounds read low 0.97 | S. cerevisiae deletion strains, locus YGL173C, strain kem1, active compounds read low 0.984 | S. cerevisiae deletion strains, locus YGL227W, strain vid30, active compounds read low 0.988 | S. cerevisiae deletion strains, locus YGL240W, strain doc1, active compounds read low 0.985 | S. cerevisiae deletion strains, locus YGL253W, strain hxk2, active compounds read low 0.978 | S. cerevisiae deletion strains, locus YHR013C, strain ard1, active compounds read low 0.952 | S. cerevisiae deletion strains, locus YHR027C, strain rpn1, active compounds read low 0.98 | [4] 1.01 | S. cerevisiae deletion strains, locus YHR079C, strain IRE1, active compounds read low 1 | S. cerevisiae deletion strains, locus YHR142W, strain chs7, active compounds read low 0.946 | S. cerevisiae deletion strains, locus YJL092W, strain hpr5, active compounds read low 0.97 | S. cerevisiae deletion strains, locus YJL095W, strain BCK1 (second series), active compounds read low 0.963 | S. cerevisiae deletion strains, locus YJL095W, strain BCK1, active compounds read low 0.982 | S. cerevisiae deletion strains, locus YJL115W, strain asf1, active compounds read low 0.999 | S. cerevisiae deletion strains, locus YJL129C, strain trk1, active compounds read low 1.01 | S. cerevisiae deletion strains, locus YJL154C, strain vps35, active compounds read low 0.982 | S. cerevisiae deletion strains, locus YJL164C, strain tpk1, active compounds read low 0.969 | S. cerevisiae deletion strains, locus YJL166W, strain qcr8, active compounds read low 0.979 | S. cerevisiae deletion strains, locus YJL187C, strain SWE1, active compounds read low 0.969 | S. cerevisiae deletion strains, locus YJR066W, strain TOR1, active compounds read low 0.877 | [5] 0.974 | S. cerevisiae deletion strains, locus YKL160W, strain elf1, active compounds read low 0.976 | S. cerevisiae deletion strains, locus YKR026C, strain gcn3, active compounds read low 0.989 | S. cerevisiae deletion strains, locus YKR091W, strain srl3, active compounds read low 0.981 | S. cerevisiae deletion strains, locus YLL001W, strain dnm1, active compounds read low 0.998 | S. cerevisiae deletion strains, locus YLL026W, active compounds read low 0.985 | S. cerevisiae deletion strains, locus YLL041C, strain sdh2, active compounds read low 0.981 | S. cerevisiae deletion strains, locus YLR027C, strain aat2, active compounds read low 0.981 | S. cerevisiae deletion strains, locus YLR113W, strain HOG1, active compounds read low 1.05 | S. cerevisiae deletion strains, locus YLR221C, strain rsa3, active compounds read low 0.983 | S. cerevisiae deletion strains, locus YLR258W, strain gsy2, active compounds read low 0.967 | S. cerevisiae deletion strains, locus YLR262C, strain YPT6 (second series), active compounds read low 0.973 | S. cerevisiae deletion strains, locus YLR320W, strain mms22, active compounds read low 0.985 | S. cerevisiae deletion strains, locus YLR342W, strain FKS1, active compounds read low 0.978 | S. cerevisiae deletion strains, locus YLR357W, strain rsc2, active compounds read low 0.857 | S. cerevisiae deletion strains, locus YLR370C, strain arc18, active compounds read low 0.98 | S. cerevisiae deletion strains, locus YLR384C, strain iki3, active compounds read low 0.957 | S. cerevisiae deletion strains, locus YML120C, strain ndi1, active compounds read low 0.978 | S. cerevisiae deletion strains, locus YMR125W, strain sto1, active compounds read low 0.958 | S. cerevisiae deletion strains, locus YMR129W, active compounds read low 0.989 | S. cerevisiae deletion strains, locus YMR205C, strain PFK2, active compounds read low 1.01 | S. cerevisiae deletion strains, locus YMR231W, strain pep5, active compounds read low 0.946 | S. cerevisiae deletion strains, locus YNL071W, strain lat1, active compounds read low 0.974 | S. cerevisiae deletion strains, locus YNL175C, strain NOP13, active compounds read low 1 | S. cerevisiae deletion strains, locus YNL183C, strain NPR1, active compounds read low 0.913 | S. cerevisiae deletion strains, locus YNL197C, strain WHI3, active compounds read low 1 | S. cerevisiae deletion strains, locus YNL209W, strain ssb2, active compounds read low 0.952 | S. cerevisiae deletion strains, locus YNL224C, strain SQS1, active compounds read low 1.03 | S. cerevisiae deletion strains, locus YNL248C, strain rpa49, active compounds read low 0.999 | S. cerevisiae deletion strains, locus YNL322C, strain KRE1 (second series), active compounds read low 0.999 | [6] 0.93 | S. cerevisiae deletion strains, locus YNR049C, strain mso1, active compounds read low 0.992 | S. cerevisiae deletion strains, locus YOR001W, strain rrp6, active compounds read low 0.959 | S. cerevisiae deletion strains, locus YOR070C, strain gyp1, active compounds read low 0.995 | S. cerevisiae deletion strains, locus YOR080W, strain dia2, active compounds read low 0.988 | S. cerevisiae deletion strains, locus YOR083W, strain WHI5 (second series), active compounds read low 0.999 | S. cerevisiae deletion strains, locus YOR083W, strain WHI5, active compounds read low 0.97 | S. cerevisiae deletion strains, locus YOR231W, strain MKK1, active compounds read low 1.01 | S. cerevisiae deletion strains, locus YOR265W, strain rbl2, active compounds read low 0.99 | S. cerevisiae deletion strains, locus YOR270C, strain vph1, active compounds read low 0.942 | S. cerevisiae deletion strains, locus YOR290C, strain snf2, active compounds read low 0.966 | [7] 0.961 | S. cerevisiae deletion strains, locus YPL078C, strain atp4, active compounds read low 0.982 | S. cerevisiae deletion strains, locus YPL106C, strain sse1, active compounds read low 0.915 | S. cerevisiae deletion strains, locus YPL240C, strain hsp82, active compounds read low 0.973 | S. cerevisiae deletion strains, locus YPL256C, strain CLN2, active compounds read low 1.06

Cc1ccc(Sc2nc(C)c([N+](=O)[O-])c(C)c2C#N)cc1
inactive: [1] 0.969 | S. cerevisiae deletion strains, locus YBR229C, strain ROT2, active compounds read low 0.982 | S. cerevisiae deletion strains, locus YDL101C, strain DUN1, active compounds read low 0.997 | [2] 0.99 | S. cerevisiae deletion strains, locus YEL061C, strain CIN8, active compounds read low 0.934 | S. cerevisiae deletion strains, locus YGR078C, strain PAC10, active compounds read low 0.979 | [3] 0.978 | S. cerevisiae deletion strains, locus YHR087W, strain rtc3, active compounds read low 0.975 | S. cerevisiae deletion strains, locus YJR043C, strain POL32, active compounds read low 0.967 | [5] 0.952 | S. cerevisiae deletion strains, locus YKL190W, strain CNB1, active compounds read low 0.977 | S. cerevisiae deletion strains, locus YLR058C, strain SHM2 (second series), active compounds read low 0.969 | S. cerevisiae deletion strains, locus YLR085C, strain ARP6, active compounds read low 0.883 | S. cerevisiae deletion strains, locus YML094W, strain GIM5, active compounds read low 1.01 | S. cerevisiae deletion strains, locus YMR219W, strain ESC1, active compounds read low 0.979 | S. cerevisiae deletion strains, locus YMR263W, strain SAP30, active compounds read low 0.97 | S. cerevisiae deletion strains, locus YMR307W, strain GAS1, active compounds read low 0.763 | S. cerevisiae deletion strains, locus YNL153C, strain GIM3, active compounds read low 0.994 | S. cerevisiae deletion strains, locus YNL298W, strain CLA4 (second series), active compounds read low 0.947 | [6] 0.974 | S. cerevisiae deletion strains, locus YNR030W, strain Alg12, active compounds read low 0.965 | [7] 0.963 | S. cerevisiae deletion strains, locus YPL241C, strain CIN2, active compounds read low 1.06 | S. cerevisiae deletion strains, locus YPR135W, strain CTF4, active compounds read low 0.828 | S. cerevisiae strains, strain wild type, active compounds read low 0.974
active: [4] 0.625 | S. cerevisiae deletion strains, locus YLR039C, strain RIC1, active compounds read low 0.664 | S. cerevisiae deletion strains, locus YLR262C, strain YPT6, active compounds read low 0.732
